For one molecule, inhibition results are on record in ChEMBL document CHEMBL1961873, “Compounds: GSK PKIS; Assays: Nanosyn kinase panel” (2012).

Molecules are shown by their SMILES. “And” between values parts separate entries of the source, which are not always exact repeats. Identical values can stand only once.

Assay [1] deals with T1, Inhibitor of nuclear factor kappa-B kinase subunit epsilon (Homo sapiens) (UniProt Q14164).
T1 sequence (whole entry): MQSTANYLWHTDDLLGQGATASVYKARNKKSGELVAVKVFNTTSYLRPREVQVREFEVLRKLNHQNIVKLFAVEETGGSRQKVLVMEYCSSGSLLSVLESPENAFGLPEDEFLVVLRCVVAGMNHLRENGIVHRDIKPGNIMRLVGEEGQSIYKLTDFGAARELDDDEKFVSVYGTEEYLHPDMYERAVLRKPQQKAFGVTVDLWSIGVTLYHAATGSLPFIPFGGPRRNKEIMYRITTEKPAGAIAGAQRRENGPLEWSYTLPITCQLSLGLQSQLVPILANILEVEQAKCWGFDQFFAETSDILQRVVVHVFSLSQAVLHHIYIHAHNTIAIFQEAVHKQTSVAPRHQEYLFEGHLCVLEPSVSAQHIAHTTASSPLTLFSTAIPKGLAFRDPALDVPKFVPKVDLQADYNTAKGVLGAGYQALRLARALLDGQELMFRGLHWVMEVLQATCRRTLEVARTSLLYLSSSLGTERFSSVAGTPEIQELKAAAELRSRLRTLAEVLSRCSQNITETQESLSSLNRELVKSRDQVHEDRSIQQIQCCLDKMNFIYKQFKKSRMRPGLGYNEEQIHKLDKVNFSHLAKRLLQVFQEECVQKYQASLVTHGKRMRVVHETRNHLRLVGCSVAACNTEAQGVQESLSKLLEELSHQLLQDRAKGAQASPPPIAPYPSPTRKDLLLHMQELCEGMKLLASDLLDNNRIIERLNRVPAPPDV
The following applies: at 1 µM.

In assay [2] the target is T2, Serine/threonine-protein kinase Nek1 (Homo sapiens) (UniProt Q96PY6).
T2 sequence (whole entry): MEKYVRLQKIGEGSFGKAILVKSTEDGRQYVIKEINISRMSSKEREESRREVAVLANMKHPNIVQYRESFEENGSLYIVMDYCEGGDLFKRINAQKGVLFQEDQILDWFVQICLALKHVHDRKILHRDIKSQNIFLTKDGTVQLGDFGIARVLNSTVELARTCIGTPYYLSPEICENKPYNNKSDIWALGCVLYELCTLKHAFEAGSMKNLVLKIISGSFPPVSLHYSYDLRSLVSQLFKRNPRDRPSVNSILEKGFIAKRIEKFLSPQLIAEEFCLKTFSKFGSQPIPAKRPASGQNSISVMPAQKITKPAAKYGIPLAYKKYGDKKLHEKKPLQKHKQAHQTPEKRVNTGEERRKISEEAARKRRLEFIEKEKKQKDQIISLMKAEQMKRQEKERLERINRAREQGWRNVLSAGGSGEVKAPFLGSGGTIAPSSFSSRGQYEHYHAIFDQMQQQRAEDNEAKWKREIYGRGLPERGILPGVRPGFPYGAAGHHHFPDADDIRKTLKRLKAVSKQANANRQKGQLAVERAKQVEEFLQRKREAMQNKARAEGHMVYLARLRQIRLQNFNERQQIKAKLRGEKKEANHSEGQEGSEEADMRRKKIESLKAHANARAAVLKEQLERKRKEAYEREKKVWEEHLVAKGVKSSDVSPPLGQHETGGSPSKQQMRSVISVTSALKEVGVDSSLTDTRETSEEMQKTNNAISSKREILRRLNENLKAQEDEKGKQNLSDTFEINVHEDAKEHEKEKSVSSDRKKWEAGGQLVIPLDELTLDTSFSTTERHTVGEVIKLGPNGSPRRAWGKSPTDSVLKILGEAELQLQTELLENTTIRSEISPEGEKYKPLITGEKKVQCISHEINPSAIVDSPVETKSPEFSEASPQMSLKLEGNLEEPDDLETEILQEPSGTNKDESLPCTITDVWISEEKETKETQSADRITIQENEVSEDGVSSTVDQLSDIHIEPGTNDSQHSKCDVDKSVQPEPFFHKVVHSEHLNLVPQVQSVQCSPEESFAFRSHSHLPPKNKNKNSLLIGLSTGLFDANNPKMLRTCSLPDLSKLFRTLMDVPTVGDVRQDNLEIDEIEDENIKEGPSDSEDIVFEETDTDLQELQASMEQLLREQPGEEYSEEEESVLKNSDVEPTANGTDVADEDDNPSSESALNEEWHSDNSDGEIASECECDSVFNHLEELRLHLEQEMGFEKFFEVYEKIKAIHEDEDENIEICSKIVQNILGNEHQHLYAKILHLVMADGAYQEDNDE
Particulars: at 0.1 µM.

The target of assay [3] is T2, Serine/threonine-protein kinase Nek1 (Homo sapiens). Particulars: at 1 µM.
In assay [4] the target is T3, Serine/threonine-protein kinase Nek2 (Homo sapiens) (UniProt P51955).
T3 sequence (whole entry): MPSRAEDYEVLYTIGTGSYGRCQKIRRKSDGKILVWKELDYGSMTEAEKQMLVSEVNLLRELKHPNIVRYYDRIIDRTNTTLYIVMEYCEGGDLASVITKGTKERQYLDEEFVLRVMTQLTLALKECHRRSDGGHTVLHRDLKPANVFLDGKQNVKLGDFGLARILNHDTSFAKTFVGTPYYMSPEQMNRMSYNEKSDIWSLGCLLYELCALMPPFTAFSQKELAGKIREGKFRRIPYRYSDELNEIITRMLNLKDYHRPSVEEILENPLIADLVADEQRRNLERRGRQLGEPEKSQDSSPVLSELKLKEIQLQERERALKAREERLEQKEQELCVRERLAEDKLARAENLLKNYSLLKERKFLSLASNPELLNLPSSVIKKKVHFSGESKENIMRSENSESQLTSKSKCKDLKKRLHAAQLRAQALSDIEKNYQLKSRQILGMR
Particulars: at 0.1 µM.

Assay [5] deals with T3, Serine/threonine-protein kinase Nek2 (Homo sapiens). Particulars: at 1 µM.
The target in assay [6] is Serine/threonine-protein kinase Nek6 (Homo sapiens) (UniProt Q9HC98). The following applies: at 0.1 µM.
Assay [7] shares this target. Particulars: at 1 µM.
Assay [8] addresses Serine/threonine-protein kinase Nek7 (Homo sapiens) (UniProt Q8TDX7). The following applies: at 0.1 µM.
The target is the same in assay [9]. The following applies: at 1 µM.
The target of assay [10] is T4, Serine/threonine-protein kinase Nek9 (Homo sapiens) (UniProt Q8TD19).
T4 sequence (whole entry): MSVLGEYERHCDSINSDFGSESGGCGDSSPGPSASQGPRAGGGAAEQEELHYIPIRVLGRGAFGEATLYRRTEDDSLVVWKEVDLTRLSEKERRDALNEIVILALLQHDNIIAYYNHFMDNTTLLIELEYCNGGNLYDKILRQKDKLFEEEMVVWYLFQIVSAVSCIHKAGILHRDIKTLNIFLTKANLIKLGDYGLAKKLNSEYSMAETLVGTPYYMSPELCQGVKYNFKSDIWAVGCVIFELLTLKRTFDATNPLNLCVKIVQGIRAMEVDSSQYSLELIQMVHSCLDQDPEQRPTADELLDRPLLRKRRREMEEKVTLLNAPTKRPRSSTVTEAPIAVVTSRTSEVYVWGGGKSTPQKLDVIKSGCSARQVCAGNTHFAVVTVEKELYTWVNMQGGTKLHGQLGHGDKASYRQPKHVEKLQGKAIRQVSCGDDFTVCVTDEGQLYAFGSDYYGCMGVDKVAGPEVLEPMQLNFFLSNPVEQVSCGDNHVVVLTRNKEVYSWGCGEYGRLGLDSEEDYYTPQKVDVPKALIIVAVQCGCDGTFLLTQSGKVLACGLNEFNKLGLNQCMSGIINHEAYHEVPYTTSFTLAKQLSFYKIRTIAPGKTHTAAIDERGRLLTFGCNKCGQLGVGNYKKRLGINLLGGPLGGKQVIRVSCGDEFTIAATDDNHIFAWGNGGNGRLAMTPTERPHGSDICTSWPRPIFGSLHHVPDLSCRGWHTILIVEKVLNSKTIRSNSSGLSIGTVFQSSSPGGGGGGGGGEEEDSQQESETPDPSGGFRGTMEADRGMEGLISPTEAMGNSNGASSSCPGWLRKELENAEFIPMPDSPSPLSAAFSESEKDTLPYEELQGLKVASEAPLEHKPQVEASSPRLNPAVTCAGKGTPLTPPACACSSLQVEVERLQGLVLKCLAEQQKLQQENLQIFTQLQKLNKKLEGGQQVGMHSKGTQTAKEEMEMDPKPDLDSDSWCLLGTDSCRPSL
Particulars: at 0.1 µM.

Assay [11] concerns the target T4, Serine/threonine-protein kinase Nek9 (Homo sapiens). The following applies: at 1 µM.
The target in assay [12] is Serine/threonine-protein kinase PLK1 (Homo sapiens) (UniProt P53350). The following applies: at 0.1 µM.
The target is the same in assay [13]. The following applies: at 1 µM.
For assay [14], the target named is T5, Dual specificity protein kinase TTK (Homo sapiens) (UniProt P33981).
T5 sequence (whole entry): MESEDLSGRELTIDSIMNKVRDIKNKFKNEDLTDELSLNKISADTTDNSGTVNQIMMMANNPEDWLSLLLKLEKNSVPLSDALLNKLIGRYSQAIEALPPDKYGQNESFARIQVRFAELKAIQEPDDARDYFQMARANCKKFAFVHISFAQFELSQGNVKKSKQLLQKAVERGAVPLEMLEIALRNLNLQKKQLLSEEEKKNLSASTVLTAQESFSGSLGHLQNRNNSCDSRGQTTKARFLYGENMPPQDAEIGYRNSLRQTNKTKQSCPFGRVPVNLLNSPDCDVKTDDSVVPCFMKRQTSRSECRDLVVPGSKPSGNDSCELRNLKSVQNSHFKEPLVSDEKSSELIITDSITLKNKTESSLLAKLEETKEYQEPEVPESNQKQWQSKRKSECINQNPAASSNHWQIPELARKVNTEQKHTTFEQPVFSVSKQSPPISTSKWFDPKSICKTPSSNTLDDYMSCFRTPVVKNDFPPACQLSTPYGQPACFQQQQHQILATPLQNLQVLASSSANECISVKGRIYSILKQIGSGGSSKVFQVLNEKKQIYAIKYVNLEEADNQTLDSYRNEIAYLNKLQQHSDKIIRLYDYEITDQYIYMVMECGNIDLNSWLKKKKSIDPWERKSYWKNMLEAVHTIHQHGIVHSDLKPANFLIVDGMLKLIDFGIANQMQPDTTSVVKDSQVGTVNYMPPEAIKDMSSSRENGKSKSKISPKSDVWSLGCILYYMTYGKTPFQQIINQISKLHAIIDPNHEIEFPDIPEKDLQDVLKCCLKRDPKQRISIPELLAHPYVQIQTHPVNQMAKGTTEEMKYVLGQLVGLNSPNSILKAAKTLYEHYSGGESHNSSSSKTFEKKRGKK
The following applies: at 0.1 µM.

In assay [15] the test system is T6, Receptor-type tyrosine-protein kinase FLT3 (Homo sapiens), P36888 [D835Y].
T6 sequence (whole entry): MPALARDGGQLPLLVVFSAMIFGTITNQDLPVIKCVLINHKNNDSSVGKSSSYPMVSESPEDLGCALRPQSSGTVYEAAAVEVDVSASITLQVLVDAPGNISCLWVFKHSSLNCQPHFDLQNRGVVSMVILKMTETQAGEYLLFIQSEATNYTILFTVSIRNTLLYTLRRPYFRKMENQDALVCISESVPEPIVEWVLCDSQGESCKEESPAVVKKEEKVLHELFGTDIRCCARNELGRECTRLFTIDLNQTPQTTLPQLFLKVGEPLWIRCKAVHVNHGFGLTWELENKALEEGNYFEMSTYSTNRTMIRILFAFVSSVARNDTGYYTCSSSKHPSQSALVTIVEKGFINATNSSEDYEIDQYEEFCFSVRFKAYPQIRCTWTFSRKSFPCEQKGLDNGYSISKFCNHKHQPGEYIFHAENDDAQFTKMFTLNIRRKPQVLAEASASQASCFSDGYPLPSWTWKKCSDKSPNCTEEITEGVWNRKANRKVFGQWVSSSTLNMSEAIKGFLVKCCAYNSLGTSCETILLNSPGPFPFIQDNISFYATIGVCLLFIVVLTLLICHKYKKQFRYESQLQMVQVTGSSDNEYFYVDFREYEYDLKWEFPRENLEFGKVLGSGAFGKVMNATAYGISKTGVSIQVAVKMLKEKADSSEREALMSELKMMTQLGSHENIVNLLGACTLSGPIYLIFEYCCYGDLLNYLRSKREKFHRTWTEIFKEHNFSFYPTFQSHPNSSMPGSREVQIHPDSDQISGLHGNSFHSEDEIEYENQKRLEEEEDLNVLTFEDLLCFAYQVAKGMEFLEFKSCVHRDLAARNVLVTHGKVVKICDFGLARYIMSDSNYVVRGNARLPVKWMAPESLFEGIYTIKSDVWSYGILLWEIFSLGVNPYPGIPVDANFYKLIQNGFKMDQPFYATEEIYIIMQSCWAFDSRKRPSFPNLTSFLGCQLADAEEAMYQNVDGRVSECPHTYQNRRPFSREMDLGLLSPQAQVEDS
The following applies: at 1 µM.

Assay [16] concerns the target Vascular endothelial growth factor receptor 3 (Homo sapiens) (UniProt P35916). The following applies: at 0.1 µM.
Assay [17] shares this target. Particulars: at 1 µM.
Assay [18] deals with Macrophage colony-stimulating factor 1 receptor (Homo sapiens) (UniProt P07333). Particulars: at 0.1 µM.
Assay [19] shares this target. The following applies: at 1 µM.
The target in assay [20] is Tyrosine-protein kinase Fyn (Homo sapiens) (UniProt P06241). The following applies: at 0.1 µM.
Sequence of Tyrosine-protein kinase Fyn (Homo sapiens) (P06241 2-537 limits assumed): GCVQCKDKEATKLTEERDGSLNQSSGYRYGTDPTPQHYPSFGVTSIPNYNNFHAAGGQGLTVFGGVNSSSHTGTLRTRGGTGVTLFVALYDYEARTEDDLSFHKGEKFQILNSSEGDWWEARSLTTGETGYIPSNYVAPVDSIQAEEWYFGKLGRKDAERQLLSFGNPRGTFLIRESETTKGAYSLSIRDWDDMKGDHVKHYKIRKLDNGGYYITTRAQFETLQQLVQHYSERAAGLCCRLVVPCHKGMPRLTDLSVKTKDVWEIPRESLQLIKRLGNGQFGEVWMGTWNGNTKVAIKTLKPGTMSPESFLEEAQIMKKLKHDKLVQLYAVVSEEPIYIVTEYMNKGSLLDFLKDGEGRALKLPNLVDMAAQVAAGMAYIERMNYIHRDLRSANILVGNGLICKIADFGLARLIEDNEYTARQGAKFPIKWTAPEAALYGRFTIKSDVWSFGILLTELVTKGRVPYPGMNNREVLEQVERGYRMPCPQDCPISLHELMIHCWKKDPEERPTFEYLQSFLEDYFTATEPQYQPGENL

Sequence of Serine/threonine-protein kinase PLK1 (Homo sapiens) (P53350 whole entry): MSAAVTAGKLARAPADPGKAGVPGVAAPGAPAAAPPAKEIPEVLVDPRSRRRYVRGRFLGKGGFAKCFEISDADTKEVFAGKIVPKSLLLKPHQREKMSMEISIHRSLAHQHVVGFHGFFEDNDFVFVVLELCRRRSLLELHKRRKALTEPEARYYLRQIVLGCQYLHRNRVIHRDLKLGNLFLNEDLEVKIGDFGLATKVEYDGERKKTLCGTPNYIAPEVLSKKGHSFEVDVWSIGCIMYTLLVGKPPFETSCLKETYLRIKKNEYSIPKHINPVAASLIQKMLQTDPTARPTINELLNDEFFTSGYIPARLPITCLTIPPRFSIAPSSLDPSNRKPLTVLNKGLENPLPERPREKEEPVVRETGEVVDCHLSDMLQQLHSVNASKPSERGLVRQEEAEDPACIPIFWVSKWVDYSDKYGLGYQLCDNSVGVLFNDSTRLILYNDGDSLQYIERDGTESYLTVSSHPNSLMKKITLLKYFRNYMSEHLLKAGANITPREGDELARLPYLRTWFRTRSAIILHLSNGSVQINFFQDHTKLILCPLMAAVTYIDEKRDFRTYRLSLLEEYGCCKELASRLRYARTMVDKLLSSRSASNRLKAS
Sequence of Vascular endothelial growth factor receptor 3 (Homo sapiens) (P35916 whole entry): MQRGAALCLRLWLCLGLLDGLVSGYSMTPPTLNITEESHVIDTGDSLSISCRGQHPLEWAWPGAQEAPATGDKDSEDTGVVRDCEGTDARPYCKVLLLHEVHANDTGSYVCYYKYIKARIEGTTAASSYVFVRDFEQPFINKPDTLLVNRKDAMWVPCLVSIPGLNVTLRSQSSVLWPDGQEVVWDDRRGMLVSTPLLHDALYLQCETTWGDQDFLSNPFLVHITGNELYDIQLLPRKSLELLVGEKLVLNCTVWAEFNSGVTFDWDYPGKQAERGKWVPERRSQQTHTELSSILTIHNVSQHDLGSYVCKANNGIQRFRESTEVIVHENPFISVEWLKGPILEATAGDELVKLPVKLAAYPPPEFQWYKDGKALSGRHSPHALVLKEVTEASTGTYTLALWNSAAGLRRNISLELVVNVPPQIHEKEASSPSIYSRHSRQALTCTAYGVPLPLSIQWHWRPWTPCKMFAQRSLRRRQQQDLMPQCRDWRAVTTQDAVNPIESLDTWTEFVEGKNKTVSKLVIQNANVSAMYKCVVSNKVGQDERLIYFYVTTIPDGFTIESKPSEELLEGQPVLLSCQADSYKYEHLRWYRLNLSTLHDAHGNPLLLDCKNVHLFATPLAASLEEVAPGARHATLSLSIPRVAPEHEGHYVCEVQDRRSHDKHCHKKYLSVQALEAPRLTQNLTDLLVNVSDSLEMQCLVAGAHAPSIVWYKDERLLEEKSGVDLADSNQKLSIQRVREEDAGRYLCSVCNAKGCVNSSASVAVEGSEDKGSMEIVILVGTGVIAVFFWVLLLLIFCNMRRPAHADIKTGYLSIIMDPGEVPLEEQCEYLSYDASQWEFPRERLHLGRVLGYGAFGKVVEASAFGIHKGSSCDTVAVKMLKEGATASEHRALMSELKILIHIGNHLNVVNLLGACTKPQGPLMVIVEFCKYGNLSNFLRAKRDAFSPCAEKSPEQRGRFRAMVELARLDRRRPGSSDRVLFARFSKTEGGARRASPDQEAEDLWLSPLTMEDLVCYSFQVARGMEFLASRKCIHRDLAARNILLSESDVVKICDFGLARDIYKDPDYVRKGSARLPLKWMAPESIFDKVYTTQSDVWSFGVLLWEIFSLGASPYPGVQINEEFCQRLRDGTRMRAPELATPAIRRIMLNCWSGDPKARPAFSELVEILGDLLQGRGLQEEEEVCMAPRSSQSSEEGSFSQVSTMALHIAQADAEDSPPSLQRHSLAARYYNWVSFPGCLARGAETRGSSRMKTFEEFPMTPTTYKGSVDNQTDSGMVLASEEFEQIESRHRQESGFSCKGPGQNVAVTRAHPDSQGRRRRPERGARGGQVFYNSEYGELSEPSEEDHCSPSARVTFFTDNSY
Sequence of Serine/threonine-protein kinase Nek7 (Homo sapiens) (Q8TDX7 whole entry, looked up): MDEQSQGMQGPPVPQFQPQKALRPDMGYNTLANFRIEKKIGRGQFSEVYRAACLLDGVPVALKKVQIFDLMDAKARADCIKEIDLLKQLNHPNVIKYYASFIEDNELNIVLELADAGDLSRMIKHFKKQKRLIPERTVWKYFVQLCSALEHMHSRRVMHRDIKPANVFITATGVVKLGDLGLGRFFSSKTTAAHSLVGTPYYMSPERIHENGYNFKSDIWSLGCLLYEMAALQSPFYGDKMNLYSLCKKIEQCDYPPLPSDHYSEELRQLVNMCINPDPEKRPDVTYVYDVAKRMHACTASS
Sequence of Macrophage colony-stimulating factor 1 receptor (Homo sapiens) (P07333 whole entry): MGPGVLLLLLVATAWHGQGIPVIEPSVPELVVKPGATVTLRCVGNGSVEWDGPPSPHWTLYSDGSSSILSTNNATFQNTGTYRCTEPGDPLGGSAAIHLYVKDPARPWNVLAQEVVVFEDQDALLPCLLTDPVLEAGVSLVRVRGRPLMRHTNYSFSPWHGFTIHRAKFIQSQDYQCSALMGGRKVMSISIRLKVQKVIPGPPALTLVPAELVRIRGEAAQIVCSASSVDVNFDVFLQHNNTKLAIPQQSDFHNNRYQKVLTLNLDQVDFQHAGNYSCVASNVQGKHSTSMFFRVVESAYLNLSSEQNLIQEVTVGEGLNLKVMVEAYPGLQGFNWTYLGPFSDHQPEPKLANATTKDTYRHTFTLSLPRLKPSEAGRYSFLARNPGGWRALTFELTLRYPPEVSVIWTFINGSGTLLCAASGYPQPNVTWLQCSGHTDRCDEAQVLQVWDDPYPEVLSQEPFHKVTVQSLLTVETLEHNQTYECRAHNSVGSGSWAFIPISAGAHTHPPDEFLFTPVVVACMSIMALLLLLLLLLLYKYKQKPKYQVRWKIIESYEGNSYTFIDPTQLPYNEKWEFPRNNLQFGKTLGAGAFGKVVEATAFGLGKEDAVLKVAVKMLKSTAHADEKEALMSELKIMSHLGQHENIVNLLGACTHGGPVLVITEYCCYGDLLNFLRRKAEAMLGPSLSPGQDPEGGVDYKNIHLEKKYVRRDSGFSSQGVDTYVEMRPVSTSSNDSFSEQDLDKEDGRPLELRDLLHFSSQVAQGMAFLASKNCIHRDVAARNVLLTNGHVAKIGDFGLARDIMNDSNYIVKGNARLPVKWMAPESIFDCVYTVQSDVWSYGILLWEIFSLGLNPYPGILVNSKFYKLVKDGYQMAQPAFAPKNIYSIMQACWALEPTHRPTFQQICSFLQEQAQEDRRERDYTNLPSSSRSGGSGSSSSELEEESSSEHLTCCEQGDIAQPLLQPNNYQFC
Sequence of Serine/threonine-protein kinase Nek6 (Homo sapiens) (Q9HC98 whole entry): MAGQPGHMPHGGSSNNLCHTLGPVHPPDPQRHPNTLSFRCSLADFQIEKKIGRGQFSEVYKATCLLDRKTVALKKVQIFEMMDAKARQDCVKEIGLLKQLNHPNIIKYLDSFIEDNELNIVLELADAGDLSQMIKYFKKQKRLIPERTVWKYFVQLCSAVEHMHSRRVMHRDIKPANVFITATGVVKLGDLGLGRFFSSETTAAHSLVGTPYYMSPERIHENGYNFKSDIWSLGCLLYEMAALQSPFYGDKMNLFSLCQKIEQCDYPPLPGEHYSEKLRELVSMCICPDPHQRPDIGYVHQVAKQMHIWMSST

In general, inhibition refers to the drop in the measured response relative to a control, in per cent. As for `Nc1ncnc2occ(-c3ccc(NC(=O)Nc4cc(C(F)(F)F)ccc4F)cc3)c12`, the inhibition is 11.5% and 1.35% in [1]; 4.57% and -0.38% in assay [2]; 34.7% and 18.1% in assay [3]; 1.72% and -2.9% in [4]; -2.44% and -3.79% in [5]; 2.68% and -0.01% in assay [6]. Besides, the inhibition is -0.68% and -1.16% in [7]; 2.87% and -5.06% in assay [8]; -8.19% and -5.1% in assay [9]; 5.05% and 5.01% in assay [10]; 4.68% and 3.35% in assay [11]; 2.14% and -0.72% in assay [12]. The inhibition in assay [13] is 1.27% and 0.12%; in assay [14] it was 1.69% and 5.46%; in assay [15], 35.4% and 26.1%; in assay [16], 44.8% and 23.6%; in [17], 97.2% and 75.5%; in assay [18], 91.2% and 83.5%. Besides, the inhibition was 96.1% and 81.2% in assay [19]; 2.34% and 3.05% in assay [20].
